The values that follow come from ChEMBL document CHEMBL4888484, “Replenishing the malaria drug discovery pipeline: Screening and hit evaluation of the MMV Hit Generation Library 1 (HGL1) against asexual blood stage Plasmodium falciparum ,using a nano luciferase reporter read-out” (2022).

SMILES strings stand for the structures. Among all 4,800 compounds or so, about 420 (8.8%) showed an effect of 50% or more. What follows is part of a selection rich in strong results, with near analogues and random picks from the rest.

This experiment deals with Plasmodium falciparum. The experiment can be described thus: Confirmatory screen in NF54 nanoGlo assay, in single point, at 2uM, 72h. The note with it: timepoint 72 hour. It counts as functional, Erythrocyte.
Regarding `CCN1C(=O)c2ccccc2N2C(=O)CC[C@@]12C(=O)Nc1cccc(OC)c1`, the “% Inhibition” value is reported as 92%.
On to `COCCNC(=O)c1ccc(-n2nc(-c3nnc(C)o3)c(C)c2-c2ccc(OC)cc2)cc1`, for which the “% Inhibition” value is on record as 46%.
For `Oc1nc(-c2cccc(C(F)(F)F)c2)sc1-c1ccccc1`, the “% Inhibition” value is given as 0%.
To `CCOc1cccc(CNC(=O)c2nn[nH]c2Nc2ccc(C)c(C)c2)c1` belongs 1%; to `Cn1ccc(CN2CCN(c3ccccc3)CC2)n1`, 1%; to `Nc1ncc(C(=O)N2CCC3(CCCCCC3)C2)s1`, 98%.
Under `CC(C)(C)c1ccnc(N[C@H]2CO[C@H]3[C@@H]2OC[C@@H]3NC(=O)NCc2ccccc2)n1` stands 18%; under `O=C(CCCc1ccccc1)Nc1cc(C2CC2)nn1-c1nc(-c2ccccc2)cc(=O)[nH]1`, 48%; under `N#CCC(=O)Nc1nc(-c2ccc(Oc3ccccc3)cc2)cs1`, -4%.
To `COc1cc([C@H](CC(=O)NC2CCN(Cc3ccccc3)CC2)N2Cc3ccccc3C2=O)cc(OC)c1OC` belongs 33%; to `O=C(NCC1CC1)c1cn[nH]c1-c1ccccc1`, -1%.
As for `C=CCOc1ccc(Cl)c(C(=O)N[C@H]2CCS(=O)(=O)C2)n1`, the “% Inhibition” value was 0%.
As to `Oc1ccc(-c2ncc3n2CCCC3)cc1`, the “% Inhibition” value is 4%.
Under `C[C@H](C(=O)NCc1cc(F)cc(F)c1)C1CCOCC1` stands -5%.
Take `CCS(=O)(=O)Nc1ccc(S(=O)(=O)NC[C@@H](c2ccccc2OC)N2CCCCC2)c(C)c1`: the “% Inhibition” value was determined as -1%.
Under `c1ccc(Oc2ccnc(NCC34COCCN3CCOC4)n2)cc1` stands -10%; under `N#Cc1ccc(CNc2ccccc2OCC(F)F)o1`, -10%.
To `Cc1c(NS(=O)(=O)c2ccc(Cl)cc2)c(-n2cnnc2)nn1C` belongs -7%; to `O=C(Cn1cccn1)N1CC(c2nc(-c3ncccn3)no2)C1`, 5%.
To `Cc1cc(NC(=O)c2ccccn2)n(-c2nc3ccccc3o2)n1` belongs 88%.
For `Cc1ccc(N2C(=O)C[C@]3(CC3(c3ccccc3)c3ccccc3)C2=O)cc1`, the “% Inhibition” value amounted to 66%.
To `O=C(O)C1CC=CCC1C(=O)N1CCCCCC1` (stereo not given) belongs 2%; to `CCC[N+]1(CC#C[C@@](O)(c2ccccc2)C2(C)CCCC2)CCCCC1`, 46%; to `O=C(c1ccco1)N1CC(n2cnnc2[C@@H]2CCCO2)C1`, -2%.
Under `COc1cc2c(cc1OC)C(Nc1cc(C)ccc1C)=NC(C)(C)C2` stands -7%; under `N#Cc1ccc(NCCc2ccc(O)cc2)cn1`, -9%; under `CC1(C)CCC(Nc2ccc(C(N)=O)nn2)CC1`, 70%.
To `Cc1cc2nc(C(=O)NC3CCN(Cc4ccccc4)CC3)c(=O)n(C)c2cc1C` belongs -8%; to `CCOc1cccc(-c2ccc3nc(-c4cccc(OC)c4)c(CCC(=O)NCCc4ccc(OC)c(OC)c4)n3c2)c1`, 23%.
On to `Cc1nc(C(=O)Nc2[nH]c(=O)ncc2F)c(-c2ccccc2)o1`, for which the “% Inhibition” value came out at 85%.
To `O=C(Cn1cccc1-c1nc(-c2ccc(F)c(Br)c2)no1)N1CCc2ccccc2C1` belongs 1%; to `O=C(C[C@@H]1C(=O)Nc2nc(N3CCOCC3)[nH]c(=O)c21)Nc1ccc(Cl)cc1`, 9%; to `c1cc([C@@H]2CCCCN2c2nc(C3CC3)ns2)n[nH]1`, 2%.
Under `COc1cccc(CNC(C)(C)C)c1OCC(=O)NC(C)(C)C` stands -5%; under `COC(=O)c1c(NC(C)=O)c2cc(NC3CCOCC3)cnc2n1CCc1ccc(OC)cc1`, 70%; under `Cc1nc2ccccc2cc1OCc1ccc(F)cc1`, 3%.
Under `O=C(Cn1c(=O)n(Cc2nc(-c3ccccc3)no2)c(=O)c2ccccc21)Nc1cccc(Cl)c1` stands 5%; under `COc1cc(C(=O)NC2CCCCC2)cc2occc12`, -8%.
For the compound `COc1ccccc1Nc1c(-c2cccs2)nc2ccccn12`, the “% Inhibition” value is reported as -2%.
To `CN1CCC[C@H](C(=O)Nc2nc(C3CC3)cs2)C1` belongs -12%; to `Cc1cc(N2C(=O)CCS2(=O)=O)cc(C)c1S(=O)(=O)NCc1ccccn1`, 2%.
Under `Cc1cc(N)n(-c2nc(-c3ccccc3)cc(=O)[nH]2)n1` stands 1%.
Under `COc1ccc(C2=NC3(CCN(Cc4ccccc4)CC3)N[C@H](c3cc(Cl)ccc3O)C2)cc1` stands 24%; under `CC1(C)C(=O)NCCN1C(=O)c1cccc2ccccc12`, 5%.
Turning to `Cc1ccc(C)c(S(=O)(=O)NCCNc2ccc(Nc3ccncc3)nn2)c1`, the “% Inhibition” value is recorded as 28%.
Under `CC#CCCC(=O)Nc1ccc(OC)cc1` stands -5%.
Under `CCCn1c(C)ccc(-c2noc(CCC(=O)NC3CCCC3)n2)c1=O` stands -6%; under `Cc1nccn1-c1ncc(NC(=O)Nc2ccc3c(c2)OCO3)cn1`, 21%; under `CC[n+]1c(/C=C/N(C)c2ccccc2)oc2ccc(-c3ccccc3)cc21`, 89%.
To `COc1ccccc1[C@H]1CC(O)=Nc2c1ncn2-c1cc(F)cc(F)c1` belongs -4%; to `O=C1Nc2ccccc2O[C@H]2C[C@@H]1N(CC1CC1)C2`, -10%; to `COc1ccc([C@@H]2c3[nH]c4ccc(OC)cc4c3CCN2C(=O)NCc2ccc(F)cc2)cc1`, 14%.
`O=S(=O)(c1ccccc1C(F)(F)F)N1CC[C@]2(CCN(c3cccnc3)C2)C1`: the “% Inhibition” value is given as -2%.
On to `Cc1c(C(=O)c2ccc(Cl)c(Cl)c2)sc2nc3cc(F)c(F)cc3n12`, for which the “% Inhibition” value was -11%.
For `O=C(Nc1ccc(Cl)c(Cl)c1)Nc1ccc(Cl)cc1NC(=O)Nc1ccc(Cl)c(Cl)c1`, the “% Inhibition” value stood at 65%.
To `CCc1cc(C(=O)N2CCC3(CC2)C[C@H](c2ccccc2)C(=O)N3C)no1` belongs -8%.
To `Cc1ccc(N2CCN(S(=O)(=O)c3ccccc3)[C@@H](C)C2=O)cc1F` belongs -5%; to `Cc1nc(N)nc(C)c1C(=O)Nc1ccc(Nc2ncccn2)cc1`, 46%; to `COc1ccccc1CNC(=O)c1cn(CC2(O)CCN(Cc3ccccc3)CC2)nn1`, -3%.
To `CN(C)CCN(C)c1ccc(Br)cc1NCc1cncn1C` belongs 16%; to `O=C(O)CC1(NC(=O)c2cc(Oc3ccccc3)ccn2)CCC1`, -7%; to `COc1cccc(NC(=O)Cn2c(C)ccc(NS(=O)(=O)c3ccc(C)cc3)c2=O)c1`, 63%.
For the compound `O=C(NCCc1cc(F)cc(F)c1)C1CC2CCC1C2` (stereo not given), the “% Inhibition” value is recorded as 0%.
On to `Cc1c(S(=O)(=O)N2CCC[C@H](C(=O)NC3CC3)C2)cnn1C`, for which the “% Inhibition” value is given as -4%.
Under `Cc1cc(F)ccc1NC(=O)Cn1nc(C2CC2)c2c(C(F)F)cc(=O)[nH]c21` stands -4%; under `NC1CC(NCCc2cccc3cccnc23)c2ccccc21` (stereo not given), 43%; under `Cc1ccccc1C(=O)Cc1ncc[nH]1`, 75%.
Under `NC(=O)C(=O)Nc1ccccc1C(F)(F)F` stands -8%.
Turning to `CC(C)CN1C(=O)CC[C@@H](C(=O)NCCCOC(C)C)[C@@H]1c1cccnc1`, the “% Inhibition” value is reported as -13%.
To `COc1nc(NC[C@H]2CCCN2C(C)C)ncc1F` belongs 66%; to `O=C(c1coc(-c2ccccc2)n1)N1CCc2cc(Br)ccc21`, -4%; to `O=S1(=O)NCCCCN1Cc1ccccc1`, -6%.
Under `Cc1ccsc1-c1noc([C@@H]2COCCN2C)n1` stands -7%; under `O=C(OCc1ccc(C(F)(F)F)nc1)c1ccc(C(F)(F)F)nc1`, 7%.
For `O=C(NCCc1c(Cl)cccc1Cl)[C@@H]1CCCc2[nH]cnc21`, the “% Inhibition” value is listed as -2%.
Under `Cc1cccnc1NC(=O)OC(C)(C)C` stands 0%.
To `COc1ccc(NC(=O)Cc2c(C)nn(-c3nc(C)cs3)c2O)c(OC)c1` belongs -7%.
Under `Cc1ccc(S(=O)(=O)N(CC(=O)NC2CCN(C)CC2)c2cccc(Cl)c2)cc1` stands -7%; under `COc1ccc(OC)c(NC(=O)CN2CCc3[nH]c4ccc(F)cc4c(=O)c3C2)c1`, 72%; under `COc1cc(NC(=O)N2CC(c3noc(-c4ccccc4)n3)C2)cc(OC)c1OC`, 2%.
In the case of `Cc1cc(N(C)CCC2CC2)nc([C@H](C)N(C)CCC2CC2)n1`, the “% Inhibition” value is given as 52%.
To `COCc1cc(C)n(CC#N)c(=O)c1C#N` belongs 11%.
Under `CS(=O)(=O)N1CCC[C@H](Cn2nnnc2C=Cc2ccccc2)C1` stands 8%; under `Cc1cc(C)cc(Nc2nc(C)cc(=O)n2CC(=O)N2CCN(c3ccc(F)cc3)CC2)c1`, -1%.
As to `Nc1ncnc(NCc2cccnc2OCC(F)F)c1Cl`, the “% Inhibition” value came to 7%.
Under `COc1ccc(-c2nn3c(N4CCN(CC=Cc5ccccc5)CC4)cc(C)nc3c2C)cc1OC` stands 55%; under `CC(C)n1nccc1N1C(=O)N[C@@H](CC(F)(F)F)C1=O`, 0%; under `Cc1cnc(-n2cnnc2)c(-c2ccc(S(C)(=O)=O)cc2)c1`, -3%.
Under `CC(C)Oc1cccnc1C(=O)N(C)c1cnn(C)c1` stands -5%; under `Cc1cc(=O)[nH]c(-n2nc(C3CC3)cc2NC(=O)c2ccc(C(C)(C)C)cc2)n1`, 57%; under `Oc1cc(-c2ccc(F)cc2)nn1-c1nc2ccccc2[nH]1`, -9%.
Take `Cc1ccc(C(=O)Nc2ccc3c(c2)OC(C)(C)C(=O)N3)cc1`: the “% Inhibition” value is reported as -4%.
Under `Cc1ccc(S(=O)(=O)Nc2ccc(Br)cc2C(=O)Nc2ccc(Oc3ccc(Br)c4ccccc34)c(Cl)c2)cc1` stands 6%.
To `O=C(NCc1ccccc1F)C1CCN(c2cncnc2N2CCCC2)CC1` belongs 33%; to `Cc1c(NC(=O)c2n[nH]cc2Cl)c(=O)n(-c2ccccc2)n1C`, -13%; to `CC1CC(Nc2ncnc3cc(Br)ccc23)CCN1C` (stereo not given), 96%.
Under `Cc1cccc(Nc2nc(-c3cnc(N4CCN(C)CC4)nc3C)cc(=O)[nH]2)c1` stands -7%.
Take `Cc1ccc(S(=O)(=O)c2c(C)cc(-c3ccccc3)nc2N2CCOCC2)cc1`: the “% Inhibition” value was 0%.
To `COCCCN(Cc1c(C)nn(-c2cccc(F)c2)c1N1CCN(C)CC1)S(=O)(=O)c1ccc2ccccc2c1` belongs 7%.
`NC(=O)c1ccc(C(F)(F)F)n(CC(=O)N(Cc2ccc(F)cc2)C2CCCCC2)c1=O`: the “% Inhibition” value is listed as -6%.
